# An excerpt weighted towards active compounds, which were near 17% of everything screened.
# DT40 TDP1 no CPT: qHTS for Inhibitors of human tyrosyl-DNA phosphodiesterase 1 (TDP1): qHTS in cells in absence of CPT. DT40 Tdp1-/- hTDP1 cells, no CPT, ATP luminescence, 48 h. Potency, µM (titrated, usually from 46.2 µM), without a hit: top-dose activity change, negative = growth inhibition, most hits filed as inhibitors. 420,000 compounds, 15% hits; note: % is set by controls: 0 for no effect and ±100 for the full control effect; nearly all actives have a fitted effect of over 55% in size
#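 DT40 Tdp1-/-;hTDP1 cells, no CPT (DMSO vehicle only), 400 cells/well; compounds pin-transferred; ≥48 hr, 37 °C; CellTiter-Glo 30 min RT dark, luminescence read.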
# TGFb SMAD3 inh: qHTS for Inhibitors of TGF-b. Potency, µM (top dose mostly 46.1 µM), inactives show at the top dose activity, negative = inhibition, usual class: inhibitors. AID 588855, 2011. 410,000 compounds, 1.2% hits. HepG2 CAGA-GFP TGF-b/SMAD3 reporter, GFP fluorescence, 18 h; TGF-beta stimulated, 500 pg/mL final; note: % is set by controls: 0 for no effect and ±100 for the full control effect; nearly all actives have a fitted effect of over 65% in size
#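 Inhibition was scored as loss of TGF-beta-induced (500 pg/mL final, 18 hours, 37 degrees C) GFP in HEPG2 cells carrying a CAGA-GFP reporter, in DMEM with 1% FBS. Well GFP was summed per cell; Activity was normalised to unstimulated and stimulated DMSO wells, then concentration-response fitting.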
# HepG2 tox: qHTS for Inhibitors of TGF-b: Cytotox Counterscreen; HepG2 CAGA-GFP viability, ATP luminescence, 18 h; Potency, µM (titrated, usually from 46.1 µM), inactives show at the top dose activity change, negative = cytotoxicity, actives largely listed as cytotoxic; 410,000 compounds, 0.76% hits
#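 CellTiter-Glo luminescence gave cytotoxicity after 18 hours at 37 degrees C. The cells were HepG2 CAGA-GFP in 1% FBS DMEM, stimulated with 500 pg/mL TGF-beta after compound addition. %Activity was normalised to no-cell wells (complete cell-killing) and DMSO (no toxicity), and curves were fitted and classified.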
# HT1080-NT tox: qHTS for induction of synthetic lethality in tumor cells producing 2HG: qHTS for the HT-1080-NT fibrosarcoma cell line; HT-1080-NT fibrosarcoma viability, CellTiter-Glo ATP luminescence, 48 h; Potency, µM (top dose mostly 46.1 µM), for inactives: at the top dose activity, negative = less viability, hits mostly cytotoxic; 360,000 compounds, 1.6% hits; AID 686970, 2013;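 note: NT is the 2HG producing partner of a matched IDH1 knockdown line; 0% = DMSO-treated cells and -100% = media-only wells without cells; nearly all actives have a fitted effect of over 55% in size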
#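 Luminescent CellTiter-Glo readout after 48 hours of compound exposure at 37 degrees C defined viability of HT-1080-NT cells. Activity was normalized to DMSO wells and cell-free media wells; concentration-response curves were fitted and assigned curve classes.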
# HT1080 IDH1KD tx: qHTS for induction of synthetic lethality in tumor cells producing 2HG: qHTS for the HT-1080-IDH1KD cell line; HT-1080 IDH1 knockdown viability, ATP luminescence, 48 h; Potency, µM (top dose mostly 46.1 µM), for inactives: at the highest dose activity, negative = toxicity, usual class: cytotoxic; 360,000 compounds, 2% hits; AID 686971, 2013;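 note: 0% = DMSO wells and -100% = cell-free medium wells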
#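 Viability of IDH1-knockdown HT-1080 fibrosarcoma cells was assessed by CellTiter-Glo after 48 h at 37 °C with titrated compound; concentration-effect curves were classified by fit quality and response size.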
# TDP1 cell CPT: qHTS for Inhibitors of human tyrosyl-DNA phosphodiesterase 1 (TDP1): qHTS in cells in presence of CPT | chicken DT40 Tdp1-/-;hTDP1 cells + 20 nM CPT, ATP luminescence, 48 h | Potency, µM (titrated, usually from 46.2 µM), inactives show at the highest dose activity change, negative = growth inhibition, usual class: inhibitors | 420,000 compounds, 12% hits | AID 686979, 2013; note: % is set by controls: 0 for no effect and ±100 for the full control effect; nearly all actives have a fitted effect of over 55% in size
#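 Chicken DT40 Tdp1-/- cells stably complemented with human TDP1 were seeded at 400 cells/well in medium containing 20 nM camptothecin, exposed to pin-transferred compounds, and grown at 37 °C for at least 48 hr. Viability was read as ATP luminescence.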
# Numbers without * were called inactive; u = inconclusive; x = not tested or not shown; [ ] = remark or other dose. Calls come from the whole dose curve; as a rule, active = well fitted curve in the direction sought with a large enough effect; inconclusive = small, poorly fitted or top-dose-only effect, or another doubt; inactive = no such curve, though single readings can be large; an effect the other way counts as inactive or inconclusive. Potency is the fitted concentration of half-maximal effect.
SMILES,DT40 TDP1 no CPT,TGFb SMAD3 inh,HepG2 tox,HT1080-NT tox,HT1080 IDH1KD tx,TDP1 cell CPT
O=C(NCCN1CCc2ccccc2C1)Nc1ccc([N+](=O)[O-])cc1,23µM*,u,-37%,-3%,-4%,u
COc1ccc([C@H]2N[C@]3(CCCN(Cc4ccccc4)C3=O)[C@H]3C(=O)N(C)C(=O)[C@@H]23)cc1,-21%,6%,-13%,9%,6%,-14%
Cc1ccc(-n2nc3ccc(NC(=S)NC(=O)/C=C/c4ccco4)cc3n2)cc1,-5%,-7%,1%,17%,22%,-12%
O=[N+]([O-])c1cc2ccccc2c(O)c1O,u,12%,4%,-4%,-1%,23µM*
COc1cccc(-c2cnc3c(c2)C(=O)N([C@H](C)CO)C[C@@H](C)[C@H](CN(C)C(=O)Nc2ccccc2F)O3)c1,0%,11%,4%,-2%,9%,-1%
COc1cc(NC2CCCCC2O)c2nc(-c3ccc(Cl)cc3)ccc2c1 (stereo not drawn),u,u,-43%,u,u,21µM*
COc1ccccc1-c1sc2ccccc2c1-c1ccc(OCCN2CCOCC2)cc1,13µM*,0%,-8%,u,u,u
CCn1c(SCC(=O)N2CCN(c3ccccc3)CC2)nc2c(c1=O)SC(C)C2 (stereo not drawn),21µM*,-16%,-20%,-2%,-4%,u
O=C(COc1ccc(C(=O)c2ccccc2)cc1)NC1CCCCCC1,16µM*,u,5%,4%,-2%,26µM*
CC(O)CNc1nc2ccccc2n1-c1ncnc2sc3c(c12)CCC3 (stereo not drawn),29µM*,-7%,-40%,u,u,16µM*
c1ccc(CNCc2ccco2)cc1,4%,26%,44%,14%,6%,9%
O=C(NCC1CCN(c2ccc(S(=O)(=O)N3CCOCC3)cc2)CC1)c1cccc(Cl)c1,12µM*,-16%,-4%,-5%,-23%,u
CCCNC(=O)C1(C)CCCN(Cc2cccc(Oc3ccccc3)c2)C1 (stereo not drawn),u,u,-34%,-17%,-28%,u
Cc1c(Nc2ccc3nonc3c2[N+](=O)[O-])c(=O)n(-c2ccccc2)n1C,-1%,8%,-5%,-18%,-12%,4%
COc1ccc(-c2nc3ccccc3nc2-c2ccc(OC)c(OC)c2)cc1OC,-3%,38%,-41%,7%,5%,-4%
Brc1ccc(-c2nc3c4ccccc4ccn3c2Cc2ccccc2)cc1,8.2µM*,0%,-35%,-2%,-1%,16µM*
COC(=O)C1CCN(CC(=O)Nc2ccc(OC)c(Cl)c2)CC1,5%,2%,-4%,15%,16%,-4%
CC(C)C(c1nnnn1C1CCCC1)N(C)C1CCCCC1 (stereo not drawn),u,4%,4%,0%,-2%,u
CN1/C(=C/C(=O)c2nc(S(C)(=O)=O)ncc2Cl)C(C)(C)c2ccccc21,0.46µM*,u,-122%,u,4.6µM*,0.58µM*
Cc1ccc(Cn2c(SCC(=O)C(C)(C)C)nc3ccsc3c2=O)cc1,15µM*,-17%,-5%,x,x,21µM*
COc1cc2nc(N3CCCCC3)nc(NC3CC3)c2cc1OC,16µM*,x,x,-21%,-16%,13µM*
Oc1ccccc1CNc1cccc2cccnc12,u,-27%,-16%,u,u,u
Cc1nn(Cc2ccccc2)c(C)c1NC(=O)CSc1nc(C2CC2)nc2c1cnn2-c1ccccc1,16µM*,3%,9%,1%,7%,16µM*
COc1cccc(C(NC(C)=O)c2nc(-c3cccc4cccnc34)cs2)c1 (stereo not drawn),u,0%,-3%,14%,1%,u
CC(=O)Nc1cccc(NC(C)=C(C#N)C#N)c1,-5%,u,15%,17%,12%,0%
SMILES,DT40 TDP1 no CPT,TGFb SMAD3 inh,HepG2 tox,HT1080-NT tox,HT1080 IDH1KD tx,TDP1 cell CPT
CC(=O)OC1CC(OC(C)=O)[C@]2(C)C(CC(=O)[C@]3(C)C2CC[C@@]2(C)C(c4ccoc4)OC(=O)C4O[C@@]423)C1(C)C (stereo partly drawn),-13%,x,x,x,x,-8%
CSCC[C@H](NC(=O)[C@@H]1CSC2c3ccccc3C(=O)N21)C(=O)N1CCC[C@H]1CO (stereo partly drawn),-3%,-7%,-2%,0%,7%,3%
N=c1n(CCO)c2ccccc2n1Cc1ccc(Cl)cc1,16µM*,u,-35%,-28%,-16%,26µM*
O=C(CSc1ccc(S(=O)(=O)N2CCOCC2)cn1)Nc1ccc(OC(F)F)cc1,2%,-12%,3%,0%[9.24 µM],2%,-24%
COc1cc(COCC(O)CN2C(C)CCCC2C)cc(OC)c1OC (stereo not drawn),24%,1%,2%,-6%,-5%,-7%
COc1ccc(S(=O)(=O)NCc2ccccn2)cc1Br,-2%,12%,-5%,5%,8%,-10%
CCOC(=O)N1CCN(C(=O)c2cnn3c(C(F)(F)F)cc(-c4cccs4)nc23)CC1,-22%,-4%,0%,-8%,14%,8%
CC(C(=O)N1c2ccccc2Sc2ccccc21)n1nnc(-c2cccs2)n1 (stereo not drawn),-1%,-1%,4%,0%,0%,-9%
Cc1nn(-c2ccc(F)cc2)c(Cl)c1/C=N/NC(=O)c1cccs1,u,u,-51%,u,-27%,u
CCOc1ccc(CNC(=O)c2ccc3nc(C(C)C)oc3c2)cc1,-15%,4%,0%,x,x,-4%
Cc1ccccc1-c1ccc2ncnc(NC3CC3)c2c1,u,x,x,x,x,16µM*
CNc1ccc2ncc(-c3cccc(C(=O)N(C)C)c3)n2n1,12µM*,u,0%,-15%,-13%,u
O=C1CC(c2nc3ccccc3n2CCCCOc2ccccc2)CN1c1ccccc1Cl (stereo not drawn),15µM*,u,-45%,x,x,10µM*
CS(=O)(=O)/C(C#N)=C/c1cccn1S(=O)(=O)c1cccc2ccccc12,16µM*,-4%,-7%,11%,-3%,16µM*

# Screening data: PubChem BioAssay, National Center for Advancing Translational Sciences (NCATS)
